An excerpt weighted towards active compounds, which were near 1.8% of everything screened.
PME-1 inh: PME-1 inhibitors via competitive probe labeling, primary screen, biochemical, fluorescence polarization, FP-Rh probe, HTS | recombinant PME-1 | 0.53% of 320,000 active | inhibition, % at 5.9 µM | Protein phosphatase methylesterase 1 (Homo sapiens), Q9Y570;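 active = inhibition above the campaign mean of all compounds plus 3 SD, cut at about 26% in these data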;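 note: competitive labeling of PME-1 active site by serine hydrolase directed probe; 0% = PME-1 with DMSO and 100% = wells lacking PME-1 enzyme; inhibitors block probe labeling so polarization falls and inhibition rises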
Target sequence (Q9Y570 whole entry, looked up): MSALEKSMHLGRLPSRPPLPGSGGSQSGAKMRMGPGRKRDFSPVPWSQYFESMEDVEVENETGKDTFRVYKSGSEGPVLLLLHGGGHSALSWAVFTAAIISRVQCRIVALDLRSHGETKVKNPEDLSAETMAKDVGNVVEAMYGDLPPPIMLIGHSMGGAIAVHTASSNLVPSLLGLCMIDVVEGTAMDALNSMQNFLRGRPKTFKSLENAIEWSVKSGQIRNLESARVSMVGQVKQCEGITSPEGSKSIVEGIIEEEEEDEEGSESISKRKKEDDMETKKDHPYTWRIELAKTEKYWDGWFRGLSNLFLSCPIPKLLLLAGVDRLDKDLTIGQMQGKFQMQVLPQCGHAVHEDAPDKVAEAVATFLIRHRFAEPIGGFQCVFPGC
GSTO1 counter: inhibitors of recombinant GSTO1, primary screen, counter-screen for RBBP9 inhibitor project, biochemical, fluorescence polarization; activity-based probe fluorescence polarization; inhibition, % at 5.96 µM; 1.1% of 300,000 active; AID 1974, 2009;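 active = inhibition above the campaign mean inhibition plus 3 SD, cut at about 35% in these data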;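 note: 0% = GSTO1-1 with DMSO and 100% = wells lacking GSTO1-1 enzyme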
Fam108B counter: mouse Fam108B serine hydrolase inhibitors, primary screen, counter-screen for RBBP9 inhibitor project, biochemical, fluorescence polarization; recombinant Fam108B, FP-Rh probe fluorescence polarization; 0.33% of 300,000 active; inhibition, % at 9.51 µM; AID 1947, 2009;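 active = inhibition above the screen mean inhibition plus 3 SD, computed separately per campaign, cut at about 18% in these data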;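 note: inhibitors lower polarization as less probe binds the enzyme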
LYPLA1 counter: LYPLA1 inhibitors, primary screen, counter-screen for PME1 inhibitor project, biochemical, fluorescence polarization, FP-Rh probe ABPP; AID 2174, 2009; recombinant LYPLA1; inhibition, % at 5.9 µM; 0.16% of 320,000 active; Acyl-protein thioesterase 1 (Homo sapiens), O75608;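 active = inhibition above the mean of all tested compounds plus 3 SD, set per campaign, cut at about 14% in these data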;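 note: inhibitors block serine hydrolase probe labeling of LYPLA1 so polarization falls; 0% = enzyme with DMSO and 100% = wells lacking LYPLA1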
PAD4 FP inh: human PAD4 inhibitors, primary screen, biochemical, fluorescence polarization, 1536-well format. Protein-arginine deiminase type-4 (Homo sapiens), Q9UM07. recombinant PAD4, RCA probe fluorescence polarization. inhibition, % at 6.36 µM. 0.41% of 330,000 active;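 active = percent inhibition above a cutoff equal to the mean of all tested compounds plus 3 SD, cut at about 15% in these data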;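 note: 0% = PAD4 with RCA probe and DMSO and 100% = probe without PAD4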
LYPLA2 counter: LYPLA2 inhibitors, primary screen, counter-screen for PME1 inhibitor project, biochemical, fluorescence polarization, FP-Rh probe ABPP. Acyl-protein thioesterase 2 (Homo sapiens), O95372. recombinant LYPLA2. inhibition, % at 5.9 µM. 0.38% of 320,000 active;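 active = inhibition above the screen-wide mean plus 3 SD, limit set per campaign, cut at about 26% in these data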;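 note: 0% = LYPLA2 with DMSO and 100% = wells lacking LYPLA2 enzyme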
Target sequence (O95372 whole entry, looked up): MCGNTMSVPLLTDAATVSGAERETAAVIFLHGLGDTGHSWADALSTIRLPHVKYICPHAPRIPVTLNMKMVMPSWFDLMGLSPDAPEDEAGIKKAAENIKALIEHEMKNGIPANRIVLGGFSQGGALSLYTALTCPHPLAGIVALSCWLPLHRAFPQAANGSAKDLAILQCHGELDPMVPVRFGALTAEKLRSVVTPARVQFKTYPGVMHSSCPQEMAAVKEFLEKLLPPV
GSTO1 inh conf: GSTO1 inhibitor hit confirmation, counter-screen for RBBP9 inhibitor project, biochemical, fluorescence polarization, triplicate; shares compounds with GSTO1 counter; recombinant GSTO1, probe fluorescence polarization; inhibition, % at 5.96 µM; 54% of 2,400 active; AID 2176, 2009;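 active = inhibition above the primary screen's cutoff, its mean inhibition plus 3 SD, cut at about 35% in these data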;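 note: loss of polarization as inhibitors block binding of rhodamine sulfonate ester activity probe; 0% = GSTO1 with DMSO and 100% = wells lacking GSTO1 enzyme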
GSTO1 ABPP inh: inhibitors of purified human GSTO1, late-stage follow-up, biochemical, gel ABPP, SE-Rh probe, percent inhibition; inhibition, % at 1 µM; recombinant GSTO1, gel ABPP SE-Rh probe fluorescence; shares compounds with GSTO1 counter; 30% of 130 active;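 active = inhibition of the enzyme GSTO1 above about 75%, limit read from the data; inactive = inhibition below that limit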
Starred values were filed as active, the others as inactive; · = no result shown.

SMILES	PME-1 inh	GSTO1 counter	Fam108B counter	LYPLA1 counter	PAD4 FP inh	LYPLA2 counter	GSTO1 inh conf	others
Cc1cc(O)c(Oc2cc(C)cc(O)c2O)c(O)c1	3	56*	-1	-7	-8	-6	18
O=S(=O)(Nc1cccnc1Cl)c1ccc(F)cc1	1	-5	9	2	-6	8	·
CCOC(=O)c1c(C)[nH]c(C)c1C(=O)COC(=O)c1cccnc1OCC	·	·	·	·	-5	·	·
COc1ccccc1N(C(=O)CCl)c1cn(C(C)=O)c2ccccc12	7	71*	-1	-1	4	2	79*	GSTO1 ABPP inh=14
O=C(NN1C(=O)c2ccccc2NC1c1ccc([N+](=O)[O-])o1)c1ccc(Br)cc1 (centres undefined)	7	39*	-2	2	-9	4	8
O=C(Cc1cc(=O)[nH][nH]1)N/N=C/C(Cl)=C/c1ccccc1	3	54*	1	-2	7	1	20
Nc1c(C(=O)NCCN2CCOCC2)c2nc3ccccc3nc2n1-c1ccc2c(c1)OCO2	-6	16	9	-1	-7	-1	·
O=C(CCl)Nc1cccc2ncccc12	-1	69*	-2	-5	-1	-7	77*
Oc1ccc(C=Nc2cccc3ccccc23)c(O)c1	9	38*	0	-5	-21	-1	32
Fc1cccc(Nc2nc3ccccc3n3nnnc23)c1	7	1	-9	-8	-5	-2	·
C=CCn1c(=O)[nH]c2nc3cc(N=CN(C)C)c(C)cc3nc2c1=O	-6	8	3	-3	3	-1	·
CCOc1ccccc1Oc1c(C)oc2c(CN3CCN(CCO)CC3)c(O)ccc2c1=O	0	12	6	0	-2	-1	·
C=CCC1(O)C(=O)Nc2ccccc21 (centres undefined)	-3	8	5	-1	0	16	·
Brc1cc2c(cc1/C=N/Nc1nc3ccccc3s1)OCO2	4	-4	7	0	0	-1	·
CC(C)Cn1c(N)c(C(=O)NCC2CCCO2)c2nc3ccccc3nc21 (centres undefined)	22	29	-6	-2	-11	-9	·
COc1ccc(/C=C2\SC(=O)N(CCNC(=O)C3=COCCO3)C2=O)cc1	1	42*	2	-2	-1	-5	9
COC(=O)c1c([N+](=O)[O-])c(OC)c(OC)c(OC)c1[N+](=O)[O-]	3	39*	-6	-1	-7	5	54*
O=C(CCl)Nc1cccc(Oc2ccccc2)c1	3	71*	-9	-2	3	4	97*
O=C1C(O)=C(O)C(=O)c2ccccc21	11	81*	12	5	2	7	68*
COc1ccccc1NC(=O)Cn1ccn(-c2cccc3ccccc23)c(=O)c1=O	0	4	-1	2	-4	-2	·
N#CC1=C(N)OC2=C(CN(Cc3ccccc3)C/C2=C\c2cccnc2)C1c1cccnc1 (centres undefined)	4	-6	7	6	2	5	·
COc1ccc(-n2nc3ccc(N)cc3n2)cc1Cl	10	53*	13	8	-4	9	49*
COc1ccccc1N=Nc1nc(-c2ccccc2)c(-c2ccccc2)[nH]1	9	-51	5	-9	-1	-5	·
O=C1c2ccccc2NC(c2ccc(-c3ccccc3F)o2)N1O (centres undefined)	7	·	·	0	-4	-1	·
Cc1ccccc1NC(=O)C(=O)NCCCN1CCOCC1	0	4	2	6	1	5	·
SMILES	PME-1 inh	GSTO1 counter	Fam108B counter	LYPLA1 counter	PAD4 FP inh	LYPLA2 counter	GSTO1 inh conf	others
O=c1[nH]c2ccccc2c2oc(CCl)nc12	-8	87*	-1	1	-2	-2	99*	GSTO1 ABPP inh=69
O=C(CCl)Nc1ccc(-c2ccccc2)cc1	-5	76*	-1	1	5	11	84*
O=C1CCN(Cc2ccccc2)CCN1[C@H](COc1ccccc1)c1ccccc1	8	83*	-5	4	-8	-10	4
Cc1[nH]c2ccccc2c1/C=N/NS(=O)(=O)c1ccccc1	5	7	3	-6	0	-9	·
O=C(c1cccs1)[C@@H]1[C@@H]2C(=O)N(Cc3ccc4c(c3)OCO4)C(=O)[C@@H]2C2c3ccccc3C=CN21 (some centres undefined)	0	38*	-6	-1	1	-8	8
N#Cc1ccccc1S(=O)(=O)N1CCN(CC(=O)NCC2(N3CCOCC3)CCCCC2)CC1	1	·	·	2	-3	4	·
O=C(O)c1cccc(-n2cccc2/C=C2/SC(=O)N(CC(=O)N3CCCC3)C2=O)c1	-2	5	3	-3	-4	4	·
COc1ccc(C2(C)NC(=O)N(CC(=O)NCCC3=CCCCC3)C2=O)cc1OC (centres undefined)	-6	39*	3	-5	-4	-6	22
Cc1ccc(NS(=O)(=O)c2cc(C(=O)Nc3cccc([N+](=O)[O-])c3)ccc2C)cc1	-33	-28	-17	-29	-7	-49	·
COc1ccc(C(C(=O)NC2CCCCC2)N(C(=O)CCl)c2ccc(C)cc2)cc1 (centres undefined)	5	89*	0	3	3	6	95*	GSTO1 ABPP inh=88*
CCOc1ccc(C(C)=O)cc1COc1ccc(-c2nnco2)cc1	0	0	-2	-3	0	4	·
N#Cc1nc(COc2ccccc2F)oc1NCCc1ccccc1	3	43*	-3	-2	1	0	18
COc1ccc(CNCCc2ccc(Cl)cc2)cc1OCc1ccccc1	0	4	2	0	-4	4	·
COc1cc(CNc2ccc(O)cc2)cc(Br)c1OCc1ccccc1	16	53*	13	3	10	11	1
